Bioassay records as filed in PubChem.
aSyn UTR act: Activators via SNCA 5'UTR binding, MLPCN; activity score, % (tested at 7.5 µM), hits read low; hit rate 7.1% among 300,000; alpha-synuclein 5'UTR reporter, activators screen; in the data active = activity score below about -60%
The depositor's hits bear a star. This is one part of a sample in which hits are shown more often than they occur.

SMILES	aSyn UTR act
O=C(Nc1nc(-c2ccc3c(c2)OCCO3)cs1)c1ccco1	-77*
NNc1nc(-c2ccccc2)cs1	-92*
Cc1ccc(CN=c2c([N+](=O)[O-])nn(-c3ccc4c(c3)OCCO4)n2O)cc1	-132*
CCOC(=O)CSC1=NC(=O)/C(=C\c2ccc(OC(C)=O)cc2)S1	-131*
Cc1ccc2nc3sc(C(=O)N4CCOCC4)c(N)c3cc2c1	100
CC(=O)c1ccc(NC(=O)Nc2ccc(Cl)cc2)cc1	-193*
O/N=C\c1cnc(N2CCN(c3ccccc3)CC2)s1	-75*
Cc1cccc(Nc2nc(-c3cccs3)cs2)n1	-91*
Cc1ccc(-c2nn(-c3ccccc3)cc2C=C2C(=O)CC(C)(C)CC2=O)cc1	-94*
Cn1cccc1C1C=C(c2ccc(C(C)(C)C)cc2)Nc2ncnn21 (stereo unspecified)	-114*
N/C(=N\O)c1ccc(N2CCN(c3ncccc3C(F)(F)F)CC2)nc1	-98*
O=C(NCc1ccc(F)cc1)c1c2c(nc3ccccc13)CCC2	-71*
N/C(=N\OC(=O)c1cccs1)c1ccc(Cl)cc1	-104*
O=[N+]([O-])c1ccc(Cl)c(/C=N/NC(=S)Nc2ccccc2)c1	-79*
Cc1ccc2c(c1)[nH]c1c(=O)n(Cc3ccco3)cnc12	-118*
Cc1nc(NC(=O)C23CC4CC(CC(C4)C2)C3)sc1Cc1ccc2c(c1)OCO2	-184*
Cc1ccc(NC(=O)CNCc2cccs2)cc1Br	-85*
Oc1ccccc1N=Nc1ccccc1O	58
CCOC(=O)c1ccc(NC(=O)c2ccc3c(c2)OCO3)cc1	-118*
CCOC(=O)N/N=C/c1c(C)nn(-c2ccccc2Cl)c1Cl	-91*
Fc1ccc(CSc2nnc3ccccn23)c(Cl)c1	-92*
O=C(Nc1ccc(N2CCCCC2)cc1)c1cccnc1Cl	-128*
NC1=NC(=O)/C(=C\c2cc([N+](=O)[O-])ccc2Cl)S1	-95*
C(=N\Nc1nc2ccccc2[nH]1)/c1ccccc1	-175*
Cc1ccc(Cl)c(OCC(=O)Nc2cccnc2)c1	-116*
SMILES	aSyn UTR act
c1ccc(OCCOc2ncnc3ccccc23)cc1	-184*
COc1ccc(-c2cc3ccccc3oc2=O)cc1	-71*
CN(C)CCCN(C(=O)C1=COCCO1)c1nc2ccc(Br)cc2s1	-63*
Cc1cccnc1NC(=O)c1sc2ccccc2c1Cl	-70*
Nc1nc2c(s1)CCc1c-2cnn1-c1ccccc1	-80*
Cc1ccc(OCC(=O)Nc2cccc(C)n2)c(C)c1	-137*
O=C(NC1CC1)c1cc2cc3ccccc3nc2s1	-152*
COc1cc(OC)c2c(=O)cc(-c3ccccc3)oc2c1	-102*
O=C(Nc1nc2cc3c(cc2s1)OCO3)C1CCCCC1	-140*
CC(=O)Nc1ccc2c(c1)c1ccccc1n2C(C)=O	-65*
COc1cccc(-c2csc(NC(=O)Nc3ccccc3)n2)c1	-166*
C/C(=N/NC(=O)c1ccco1)c1ccc(NC(=O)c2ccc(F)cc2)cc1	-109*
CCOC(=O)c1ccc(NCc2nc3ccccc3[nH]2)cc1	-149*
N/C(=N\OC(=O)COc1ccccc1)c1ccc(Cl)cc1	-67*
CCC(C(=O)Nc1ccc2c(c1)OCCO2)n1nnc2ccccc2c1=O (stereo unspecified)	-133*
Cc1csc(NC(=O)c2cccn2C)n1	-128*
O=C(Nc1nnc(-c2ccccc2F)s1)C1CCCO1 (stereo unspecified)	-181*
O=c1c(Cl)c(N2CCCCC2)cnn1-c1nc2ccccc2[nH]1	93
CC/C(=N\Nc1nncc2ccccc12)c1ccc(F)cc1	-190*
Cc1ccc(C(=O)Nc2ccc3c(c2)ncn3C)cc1	-115*
Cc1[nH]c2ccccc2c1C(=O)COc1ccccc1	-113*
CCc1ccc(Nc2nc(C)cc(C)n2)cc1	-179*
Cc1cc(F)ccc1NC(=O)Nc1ccc2c(c1)OCO2	-72*
Nc1c(-c2ccccc2)n[nH]c1-c1ccccc1	-219*
COc1cc(N)ccc1C(=O)O	-76*
SMILES	aSyn UTR act
Cc1cc(NC(C)c2ccccc2)n2ncc(-c3ccccc3)c2n1 (stereo unspecified)	-83*
Cc1ccc(-c2nnc(SCC(=O)N3CCCC3)o2)cc1	-104*
Nc1ccccc1SCc1csc(-c2ccc(Cl)cc2)n1	-72*
O=C(Nc1ccc2c(c1)OCO2)N1CCN(c2ccc(F)cc2)CC1	-122*
CC(C)C(=O)Nc1cccc(C(=O)Nc2nnc(C(C)C)s2)c1	-120*
Cc1ccc(C(=O)Nc2nc3ccccc3n2CCN2CCCC2)cc1	-76*
